Source: PubChem (National Center for Advancing Translational Sciences (NCATS))
POLH inh – DNA polymerase eta (human) inhibition; Q9Y253; recombinant Pol eta, fluorescent DNA replication assay; Potency, µM (doses to about 114 µM), actives largely listed as inhibitors; 390,000 compounds, 1.2% hits; AID 588591
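Pol eta at 10 nM preincubated with compounds 15 min at room temperature; reaction started with fluorescent substrate (50 nM final) and read kinetically at 0 and 10 min.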
TDP1 inh – inhibitors of human tyrosyl-DNA phosphodiesterase TDP1; 350,000 compounds, 0.28% hits; Potency, µM (top dose mostly 130 µM), usual class: inhibitors; AID 485290; Q9NUW8; recombinant TDP1, AlphaScreen DNA substrate cleavage; note: nearly all actives have a fitted effect of over 40% in size
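E. coli-derived human Tdp1, 1 nM final. Cpd preinc 15 min RT; substrate 15 nM final, 5 min RT; AS bead mix 10 ug/ml final, 10 min RT. Signal loss = tyrosine-FITC cleavage. No-enzyme wells = max signal.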
POLI inh – inhibitors of human DNA polymerase iota; Pol iota fluorescent replication assay, 10 min; Potency, µM (series often up to 115 µM), actives largely listed as inhibitors; 390,000 compounds, 1% hits; AID 588590
Target sequence (Q9UNA4 whole entry, looked up): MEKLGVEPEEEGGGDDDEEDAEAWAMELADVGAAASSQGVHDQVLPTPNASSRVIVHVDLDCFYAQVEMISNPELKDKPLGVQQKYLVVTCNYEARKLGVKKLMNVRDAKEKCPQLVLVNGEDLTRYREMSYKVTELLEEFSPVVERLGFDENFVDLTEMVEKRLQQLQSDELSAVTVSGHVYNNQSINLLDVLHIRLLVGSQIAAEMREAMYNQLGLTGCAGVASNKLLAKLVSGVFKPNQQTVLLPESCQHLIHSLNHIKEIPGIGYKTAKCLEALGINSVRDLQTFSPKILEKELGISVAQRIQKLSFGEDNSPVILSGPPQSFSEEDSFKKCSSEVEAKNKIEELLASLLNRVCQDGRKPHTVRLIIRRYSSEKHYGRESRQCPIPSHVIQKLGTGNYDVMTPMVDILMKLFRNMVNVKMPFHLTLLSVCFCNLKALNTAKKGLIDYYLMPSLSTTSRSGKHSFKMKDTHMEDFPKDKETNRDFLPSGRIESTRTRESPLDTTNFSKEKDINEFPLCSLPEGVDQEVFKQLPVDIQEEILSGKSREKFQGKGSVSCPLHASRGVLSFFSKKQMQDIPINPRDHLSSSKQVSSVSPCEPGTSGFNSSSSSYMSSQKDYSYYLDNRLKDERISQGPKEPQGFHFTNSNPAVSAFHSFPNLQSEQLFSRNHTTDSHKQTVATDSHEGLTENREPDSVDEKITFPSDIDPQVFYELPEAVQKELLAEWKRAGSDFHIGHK
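Pol iota at 10 nM preincubated 15 min with compounds at room temperature; reaction started with fluorescent substrate, 50 nM final. Fluorescence read kinetically at 0 and 10 min; buffer-only wells as negative control.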
POLB inh – DNA polymerase beta (human) inhibition; P06746; Pol beta primer extension/strand displacement, fluorescence kinetic; Potency, µM (doses to about 114 µM), usual class: inhibitors; 340,000 compounds, 1.3% hits
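Pol beta (10 nM) and compounds were preincubated 15 min at room temperature, then 50 nM substrate (final) started primer extension/strand displacement. Reads were taken at 0 and 10 min; concentration-response data were fitted to a four-parameter Hill equation.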
Pol kappa inh – DNA polymerase kappa (human) inhibition. purified Pol kappa, fluorescent DNA synthesis assay, 10 min. 400,000 compounds, 0.53% hits. Potency, µM (doses to about 107 µM), hits mostly inhibitors. AID 588579
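Inhibition of 10 nM Pol kappa is measured by a fluorescent read-out at 0 and 10 min following addition of 50 nM substrate (final), with a 15-min room-temperature compound preincubation.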
FEN1 inh – blocks human flap endonuclease 1 | Recombinant FEN1 flap cleavage, fluorescence, 15 min | 390,000 compounds, 0.35% hits | AID 588795 | Potency, µM (series often up to 114 µM), hits mostly inhibitors | P39748; note: nearly all actives have a fitted effect of over 65% in size
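Potency values derive from four-parameter Hill fits of normalized qHTS data. The reaction used 10 nM FEN1 preincubated 15 min at room temperature with compound, then 50 nM DNA substrate, read at 0 and 15 min.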
Of the large screens only hits and unclear results are named; the others gave an inactive call; ! = a repeat was not active. This is a sample that favours compounds with a hit; in the whole collection about 2.4% have one here. Calls come from the whole dose curve; as a rule, active = well fitted curve in the direction sought with a large enough effect; inconclusive = small, poorly fitted or top-dose-only effect, or another doubt; inactive = no such curve, though single readings can be large; an effect the other way counts as inactive or inconclusive.

Cc1ccc2c(c1C)NC(C(=O)O)C1CC=CC21 (configuration not stated)	POLH inh 3.5µM, POLI inh inconclusive, POLB inh 2.5µM, Pol kappa inh 3.2µM, FEN1 inh 56µM
C=C(CC[C@]12OC(C(=O)O)C(O)(C(=O)O)C(C(=O)O)(O1)C(OC(=O)/C=C/[C@@H](C)C[C@@H](C)CC)C2O)[C@@H](OC(C)=O)[C@H](C)Cc1ccccc1 (some centres not stated)	POLI inh inconclusive, Pol kappa inh 79.4µM (no result: POLH inh, TDP1 inh, POLB inh)
CC1CCCCN1C(=O)COC(=O)c1ccc(S(C)(=O)=O)c([N+](=O)[O-])c1 (configuration not stated)	POLI inh inconclusive (no result: POLH inh, POLB inh)
O=C(c1ccc(-c2cccc([N+](=O)[O-])c2)o1)N1CCN(c2ccc([N+](=O)[O-])cc2)CC1	none (no result: POLB inh)
O=C1C(=C2CCCCC2)SC(=S)N1Cc1ccco1	POLH inh inconclusive, POLI inh inconclusive, POLB inh 25µM, Pol kappa inh inconclusive
Cc1ccc(CSC2=NS(=O)(=O)c3ccccc32)cc1	POLI inh inconclusive (no result: POLH inh, POLB inh)
Cc1cc2nc(-c3ccc(SCC(=O)N4CCN(C(=O)c5ccco5)CC4)nc3)[nH]c2cc1C	POLH inh 79.4µM, POLI inh inconclusive, POLB inh 35.5µM, Pol kappa inh inconclusive
CC(C)C[C@H](NC(=O)C1CC(=O)N(c2ccc3c(c2)OCO3)C1)C(=O)NC1CCCC1 (some centres not stated)	POLH inh 89µM
O=S(=O)(c1ccsc1)N1CCN(c2nc(-c3cccs3)nc3ccccc23)CC1	none (no result: POLH inh, POLI inh, POLB inh, Pol kappa inh, FEN1 inh)
Cc1ccc(O/C=C2/Nn3c(nnc3-c3cc(-c4ccccc4)n[nH]3)S2)cc1	none (no result: POLH inh, POLB inh)
O=C(N/N=C\c1ccc(Br)o1)C1COc2ccccc2O1 (configuration not stated)	POLH inh 44.7µM, POLI inh 44.7µM, POLB inh 35.5µM
Cc1[nH]c2ccccc2c1/C=N/NC(=O)c1ccc(N)cc1	POLB inh 20µM (no result: TDP1 inh)
CC(C)(C)c1ccc(CSc2nc3c(c(=O)[nH]2)CCCC3)cc1	none (no result: POLH inh)
N#C/C(=C\c1c[nH]c2ccccc12)C(=O)c1ccc(O)c(O)c1	POLH inh 1.41µM, POLI inh 7.94µM, POLB inh 3.77µM, Pol kappa inh 5.97µM, FEN1 inh 3.36µM
Nc1ccc2nc(-c3ccc(-c4nc5ccc(N)cc5[nH]4)cc3)[nH]c2c1	POLI inh inconclusive, Pol kappa inh 50µM, FEN1 inh inconclusive (no result: TDP1 inh)
Nc1nc(Cl)nc2c1ncn2[C@@H]1O[C@H](COP(=O)(O)OP(=O)(O)OP(=O)(O)O)[C@@H](O)[C@H]1O	none (no result: POLH inh, TDP1 inh, POLI inh, POLB inh, FEN1 inh)
COc1cc2c(NC3CCN(C)CC3)nc(N3CCCN(C)CC3)nc2cc1OCC1CCCNC1 (configuration not stated)	FEN1 inh 20µM (no result: POLH inh, TDP1 inh, POLB inh)
CCOC(=O)NCCOc1ccc(Oc2ccccc2)cc1	none (no result: POLH inh, POLI inh, POLB inh, FEN1 inh)
O=C(N/N=C/c1ccc2c(c1)OCO2)c1ccc(COCC(F)(F)C(F)F)cc1	TDP1 inh 56µM, POLI inh inconclusive, POLB inh inconclusive
O=C(NCCc1ccc(Cl)cc1)c1ccc(Cn2c(=O)[nH]c3ccccc3c2=O)cc1	POLH inh inconclusive, TDP1 inh 28µM, POLB inh inconclusive
O=C(O)c1ccc(COc2ccc3ccccc3c2)o1	POLI inh inconclusive
COc1cc(OC)c2c(c1)OC(=O)CC2c1ccccc1OC (configuration not stated)	none (no result: POLH inh, POLI inh, POLB inh, FEN1 inh)
O=C(CSc1n[nH]c(-c2ccccc2)n1)NC(=O)NCc1ccco1	POLH inh inconclusive, POLI inh 45µM, POLB inh 35µM, Pol kappa inh inconclusive
Nc1cccn2c(-c3ccc(Cl)c(Cl)c3)cnc12	POLI inh 12.6µM
CC(=O)c1ccc(N2CCN(S(=O)(=O)c3ccc4c(c3)CC(=O)N4)CC2)cc1	none (no result: TDP1 inh)
CCCN(C(=O)c1cc(C)ccc1C)c1c(N)n(Cc2ccccc2)c(=O)[nH]c1=O	none (no result: POLB inh)
O=C(O)C1Nc2c(C(=O)N3CCOCC3)cccc2C2C=CCC12 (configuration not stated)	POLH inh 3.2µM, POLI inh 11µM, POLB inh 20µM, Pol kappa inh 45µM, FEN1 inh inconclusive (no result: TDP1 inh)
COc1cc(/C=C2\SC(=O)N(c3ccccc3Cl)C2=O)cc([N+](=O)[O-])c1O	POLH inh 56µM, POLI inh inconclusive, POLB inh 89µM, FEN1 inh inconclusive
OC[C@@H]1[C@@H](c2ccccc2)C(c2cccc(Cl)c2)=NN1c1ccccc1	TDP1 inh 25.1µM, POLI inh inconclusive, Pol kappa inh inconclusive (no result: POLB inh)
Cc1cccc(OCC(=O)Nc2c(C)ccc3nsnc23)c1C	none
NC(=O)c1ccsc1NC(=O)CSc1nnc2ccccn12	POLH inh inconclusive, POLI inh inconclusive, POLB inh 25.1µM (no result: TDP1 inh)
O=C1CN(C(=O)COC(=O)C23CC4CC(CC(O)(C4)C2)C3)c2ccccc2N1	none
Cc1c(C(=O)N2CCN(c3ccccc3)CC2)sc2nc3n(c(=O)c12)CCC3	POLB inh inconclusive
CCc1ccc(NC(=O)Cn2c(=O)ccc3cc(S(=O)(=O)N4CCCC4)ccc32)cc1	POLH inh 89.1µM
Cc1cc(C)cc(Nc2nc3ccccc3n3cnnc23)c1	none
COc1ccc(OC)c2c(C)ccnc12	none (no result: POLH inh, TDP1 inh, POLB inh)
Cc1ccc(-c2csc3nc(SCC(=O)Nc4ccc(Cl)c(C(=O)O)c4)[nH]c(=O)c23)cc1	POLH inh 39.8µM, POLI inh inconclusive, POLB inh inconclusive
C[C@@]1(C(NC(=O)c2cccs2)c2ccc(-c3ccccc3)cc2)C[C@H]1C1CCCCC1 (some centres not stated)	none (no result: POLH inh, POLI inh, POLB inh, Pol kappa inh, FEN1 inh)
CCOc1ccc(C(=O)c2ccc(OC)c(O)c2O)cc1	Pol kappa inh 12.6µM (no result: POLH inh, POLI inh, POLB inh, FEN1 inh)
Cc1cc(NCCCCCCCNc2cc(C)nc3cc([N+](=O)[O-])ccc23)c2ccc([N+](=O)[O-])cc2n1	POLH inh inconclusive, FEN1 inh 44.7µM (no result: TDP1 inh, POLB inh)
C=C(CCC12O[C@H](C(=O)O)[C@@](O)(C(=O)O)[C@](C(=O)O)(O1)[C@H](OC(=O)/C=C/[C@@H](C)C[C@@H](C)CC)[C@H]2O)[C@@H](OC(C)=O)[C@H](C)Cc1ccccc1	Pol kappa inh 3.55µM (no result: POLH inh, POLI inh, POLB inh, FEN1 inh)
CSc1cccc(NC(=O)CN(c2ccccc2)S(=O)(=O)N(C)C)c1	POLH inh inconclusive, POLI inh inconclusive, POLB inh 10µM
CCOC(=O)c1oc2ccc(S(=O)(=O)n3nc(-c4ccc(Br)cc4)cc3N)cc2c1C	none
COc1ccc(-n2nnnc2SCC(=O)NCc2ccco2)cc1OC	POLI inh inconclusive
O=C(Cn1c(=O)nc(-c2ccccc2)c2ccccc21)NCc1ccc(Cl)cc1	none
O=C1C=C(O)c2cccc3cccc1c23	FEN1 inh 2µM (no result: TDP1 inh)
O=C(O)c1cccc(Nc2cc(Cl)c3nonc3c2[N+](=O)[O-])c1	POLI inh 3.5µM, FEN1 inh inconclusive
CCOc1ccccc1NS(=O)(=O)c1cn(C)nc1C	POLI inh 89µM
CCN(C(=O)CSc1nnc(-c2cc(OC)c(OC)c(OC)c2)o1)c1ccccc1	POLI inh inconclusive, POLB inh 10µM, Pol kappa inh inconclusive (no result: TDP1 inh)
CCOc1ccc(C=C2SC(=O)N(CCN)C2=O)cc1	none (no result: POLH inh, POLI inh, POLB inh, FEN1 inh)
Cc1cccc(NC(=O)C2CCC(CNS(=O)(=O)c3ccc(Br)s3)CC2)c1 (configuration not stated)	none
Cc1cccc(C(=O)Nc2ccccc2OCc2cc(=O)n3c(C)csc3n2)c1	none
